From PubChem BioAssay (EPA / NIEHS)
Records with an inconclusive call do not appear. Where a structure was tested more than once in an assay, its records may differ in their call. Active and inactive are the calls of the source. Rule for the calls, unless noted: active = hit-call score of the fitted dose curve at least 0.9, where 1 is the maximum; inconclusive = response in the unintended direction; inactive = score below 0.9.

Assays:
[1] = TOX21_p53_BLA_p2_viability: Viability Assessment in the Tox21 HCT-116 p53 Agonism Beta-lactamase Assay, Phase 2 (AID 2283591);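 note: compound exposure lasted 16 h at 37 °C; actives lower the ATP signal meaning cytotoxicity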
Procedure, shortened: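 HCT116 p53-bla cells, 4000/well, dosed after 5 h plating (217-fold dilution of DMSO stocks) and incubated 16 h at 37C. Viability taken as cellular ATP by CellTiter-Glo luminescence after 30 min RT; signal loss marks cytotoxicity.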

[2] = TOX21_p53_BLA_p3_viability: Viability Assessment in the Tox21 HCT-116 p53 Agonism Beta-lactamase Assay, Phase 3 (AID 2283593);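 note: cells exposed to compound for 16 h before reading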
Procedure, shortened: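 HCT116 cells, 4000/well, dosed 5 h after plating by pin transfer (217-fold dilution from DMSO stock) and incubated 16 h at 37C, 5% CO2. Viability read as ATP luminescence with CellTiter-Glo after 30 min at room temperature.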

[3] = TOX21_p53_BLA_p4_viability: Viability Assessment in the Tox21 HCT-116 p53 Agonism Beta-lactamase Assay, Phase 4 (AID 2283597);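 note: hits lower the luminescence signal meaning cytotoxicity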
Procedure, shortened: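 Cells plated, 5 h pre-incubation; DMSO compounds pinned (217-fold dilution); 16 h, 37C/5% CO2; CCF4-AM 2 h RT; CellTiter-Glo 30 min RT; luminescence read.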

[4] = TOX21_p53_BLA_p5_viability: Viability Assessment in the Tox21 HCT-116 p53 Agonism Beta-lactamase Assay, Phase 5 (AID 2283600)
Procedure, shortened: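 4000 cells/well; 5 h pre-incubation; DMSO compounds pin-transferred, 217-fold dilution; 16 h, 37C/5% CO2; CCF4-AM 2 h RT; CellTiter-Glo 30 min RT; luminescence.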

[5] = CCTE_Shafer_MEA_dev_firing_rate_mean: CCTE's Neural Network Formation Assay for Mean Firing Rate, Shafer Lab (AID 2284031; active = hit-call score of the fitted dose curve at least 0.9, where 1 is the maximum; inactive = score below 0.9)
Procedure, shortened: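 Primary rat cortical neurons on 48-well, 16-electrode MEAs (PEI-coated, laminin at plating), exposed from day 0 with compound renewed at DIV 5 and 9. Spikes recorded DIV 5, 7, 9, 12; well-mean firing rate collapsed to trapezoidal AUC, loss-of-signal vs DMSO.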

[6] = CCTE_Shafer_MEA_dev_per_burst_spike_percent: CCTE's Neural Network Formation Assay for Percent of Spikes in a Burst, Shafer Lab (AID 2284032; active = hit-call score of the fitted dose curve at least 0.9, where 1 is the maximum; inactive = score below 0.9)
Procedure, shortened: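 Rat primary cortical neurons on 16-electrode MEA wells, dosed from plating day 0 for 12 days with renewal on DIV 5 and 9; spikes-in-bursts percentage averaged over bursting electrodes, collapsed as AUC across days 5, 7, 9, 12; loss direction versus DMSO.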

[7] = CCTE_Shafer_MEA_dev_burst_rate: CCTE's Neural Network Formation Assay for Burst Rate, Shafer Lab (AID 2284042; active = hit-call score of the fitted dose curve at least 0.9, where 1 is the maximum; inactive = score below 0.9)
Procedure, shortened: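 Exposure ran continuously over 12 days of network development in rat cortical cultures, with compound refreshed during full media changes on DIV 5 and 9. Single-electrode bursts per recording time, well-mean over active electrodes, trapezoidal AUC across days 5–12, fitted downward relative to DMSO.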

[8] = CCTE_Shafer_MEA_dev_bursting_electrodes_number: CCTE's Neural Network Formation Assay for Number of Bursting Electrodes, Shafer Lab (AID 2284043)
Procedure, shortened: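 Primary rat cortical neurons plated on 16-electrode MEA wells, exposed from day 0 with compound renewed at DIV 5 and 9. Electrodes bursting ≥1 burst per 2 min counted on days 5, 7, 9 and 12; trapezoidal AUC across days, fitted for loss versus DMSO.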

[9] = CCTE_Shafer_MEA_dev_per_burst_interspike_interval: CCTE's Neural Network Formation Assay for Burst Interspike Interval, Shafer Lab (AID 2284044; active = hit-call score of the fitted dose curve at least 0.9, where 1 is the maximum; inactive = score below 0.9;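 note: mean spike spacing inside bursts as AUC over recordings on days 5 7 9 12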)
Procedure, shortened: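 Neurons from rat cortex plated onto PEI-coated MEA wells with laminin […] at 1.5 x 10^5 cells/well, then treated from day 0. Media and compound fully replaced on DIV 5 and 9. Extracellular spontaneous firing recorded four times; interspike interval per burst summarised as AUC.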

[10] = CCTE_Shafer_MEA_dev_burst_duration_mean: CCTE's Neural Network Formation Assay for Mean Burst Duration, Shafer Lab (AID 2284045; active = hit-call score of the fitted dose curve at least 0.9, where 1 is the maximum; inactive = score below 0.9)
Procedure, shortened: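 Primary rat cortical neurons on 48-well 16-electrode MEA plates, exposed from day 0 with renewal at DIV 5 and 9; spontaneous activity recorded on days 5, 7, 9, 12. Well-mean burst duration across bursting electrodes, collapsed as trapezoidal AUC; DMSO baseline.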

[11] = CCTE_Shafer_MEA_dev_interburst_interval_mean: CCTE's Neural Network Formation Assay for Mean Interburst Interval, Shafer Lab (AID 2284046; active = hit-call score of the fitted dose curve at least 0.9, where 1 is the maximum; inactive = score below 0.9;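 note: well-mean interburst interval of bursting electrodes as AUC over four recording days; curve fitted for decrease in interburst interval relative to DMSO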)
Procedure, shortened: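 Primary rat cortical neurons on PEI-coated 48-well MEA plates (laminin added with cells at plating) (16 electrodes/well), exposed from plating day 0 with renewal at DIV 5 and 9. Mean inter-burst interval averaged over bursting electrodes, AUC across days 5, 7, 9, 12; DMSO baseline.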

[12] = CCTE_Shafer_MEA_dev_inter_network_spike_interval_mean: CCTE's Neural Network Formation Assay for Mean Inter-network Spike Interval, Shafer Lab (AID 2284047; active = hit-call score of the fitted dose curve at least 0.9, where 1 is the maximum; inactive = score below 0.9)
Procedure, shortened: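 Mean time between consecutive network-spike peaks, recorded extracellularly (adaptive spike detection) on DIV 5, 7, 9 and 12, summarized as trapezoidal AUC. Rat cortical cultures on MEAs dosed continuously days 0–12, re-dosed at feeds; loss-of-signal fit relative to DMSO.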

[13] = CCTE_Shafer_MEA_dev_network_spike_number: CCTE's Neural Network Formation Assay for Number of Network Spikes, Shafer Lab (AID 2284048; active = hit-call score of the fitted dose curve at least 0.9, where 1 is the maximum; inactive = score below 0.9)
Procedure, shortened: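 Primary rat cortical neurons on PEI/laminin 48-well MEA plates, dosed from plating day 0 for 12 days, renewed at DIV 5 and 9. Network spike counts recorded DIV 5, 7, 9, 12, collapsed as trapezoidal AUC; DMSO baseline.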

[14] = CCTE_Shafer_MEA_dev_spike_duration_mean: CCTE's Neural Network Formation Assay for Mean Spike Duration, Shafer Lab (AID 2284051; active = hit-call score of the fitted dose curve at least 0.9, where 1 is the maximum; inactive = score below 0.9;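 note: mean network spike duration pooled as area under curve over DIV 5 to 12 recordings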)
Procedure, shortened: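 Spontaneous activity was recorded on days 5, 7, 9 and 12 from rat cortical cultures grown on microelectrode arrays and dosed continuously from day 0, with media and compound renewed after the DIV 5 and 9 recordings. Network-spike duration was collapsed by area under the curve.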

[15] = CCTE_Shafer_MEA_dev_network_spike_duration_std: CCTE's Neural Network Formation Assay for Standard Deviation of Network Spike Duration, Shafer Lab (AID 2284052; active = hit-call score of the fitted dose curve at least 0.9, where 1 is the maximum; inactive = score below 0.9;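 note: hits are decreases in network spike duration SD versus DMSO vehicle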)
Procedure, shortened: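 Network spike duration variability was collapsed across recordings on days 5, 7, 9 and 12 by trapezoidal area-under-curve and fitted downward against DMSO. Cultures were rat cortical neurons on PEI-coated MEA plates, dosed continuously from plating, refed with compound DIV 5/9.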

[16] = CCTE_Shafer_MEA_dev_per_network_spike_spike_number_mean: CCTE's Neural Network Formation Assay for Mean Number of Spikes in a Network Spike, Shafer Lab (AID 2284053; active = hit-call score of the fitted dose curve at least 0.9, where 1 is the maximum; inactive = score below 0.9)
Procedure, shortened: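 Mean spike count within each network spike, taken in a 0.05 s window at its peak, was recorded on days 5, 7, 9 and 12 and integrated as trapezoidal area under the curve. Rat cortical cultures on MEA plates received continuous compound from day 0, refreshed at medium changes on DIV 5 and 9.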

[17] = CCTE_Shafer_MEA_dev_per_network_spike_spike_percent: CCTE's Neural Network Formation Assay for Percent of Spikes in a Network Spike, Shafer Lab (AID 2284054; active = hit-call score of the fitted dose curve at least 0.9, where 1 is the maximum; inactive = score below 0.9)
Procedure, shortened: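 Rat primary cortical neurons were grown on 48-well MEA plates (16 electrodes/well), exposed from plating day 0 through day 12, with treatment renewed on DIV 5 and 9. Percent of spikes within 0.05 s network-spike peaks was measured, summarised as AUC across days 5, 7, 9, 12.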

[18] = CCTE_Shafer_MEA_dev_LDH: CCTE's Lactate Dehydrogenase Assay for Cytotoxicity in the Neural Network Formation Assay, Shafer Lab (AID 2284068);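 note: exposure for twelve days from plating with re-dosing on DIV 5 and 9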
Procedure, shortened: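 Primary rat cortical neurons were cultured on PEI-coated MEA plates and exposed from plating through day 12, with compound renewed at medium changes on DIV 5 and 9. LDH activity was read spectrophotometrically; loss of signal versus DMSO indicates reduced viability.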

[19] = CCTE_Shafer_MEA_dev_mutual_information_norm: CCTE's Neural Network Formation Assay for Mutual Information Normalization, Shafer Lab (AID 2284091; active = hit-call score of the fitted dose curve at least 0.9, where 1 is the maximum; inactive = score below 0.9)
Procedure, shortened: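 Primary rat cortical neurons on PEI-coated 48-well MEA plates, 1.5 x 10^5 cells/well, exposed from day 0 through day 12 with re-dosing at DIV 5 and 9. Mutual information between electrodes recorded days 5, 7, 9, 12; trapezoidal AUC, loss-of-signal fit versus DMSO.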

[20] = CCTE_Shafer_MEA_dev_correlation_coefficient_mean: CCTE's Neural Network Formation Assay for Mean Correlation Coefficient, Shafer Lab (AID 2284093; active = hit-call score of the fitted dose curve at least 0.9, where 1 is the maximum; inactive = score below 0.9)
Procedure, shortened: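 Primary rat cortical neurons on PEI-coated 48-well MEA plates (16 electrodes/well) were exposed from plating day 0 through DIV12, with compound renewed at DIV5 and 9. Pairwise spike correlations were averaged per well; trapezoidal AUC across DIV5, 7, 9, 12.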

[21] = target: Norway rat Vesicular Monoamine Transporter (VMAT2), neurotransmitter transporter, Slc18a2 (gene 25549) (UniProt Q01827); test: NVS_TR_rVMAT2: NovaScreen (NVS) Transporter Assay for Norway rat Vesicular Monoamine Transporter (VMAT2), neurotransmitter transporter (AID 2283376);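 note: actives lower the bound radioligand signal below the DMSO level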
Chain of Norway rat Vesicular Monoamine Transporter (VMAT2), neurotransmitter transporter, Slc18a2 (gene 25549) (Q01827 whole entry, looked up): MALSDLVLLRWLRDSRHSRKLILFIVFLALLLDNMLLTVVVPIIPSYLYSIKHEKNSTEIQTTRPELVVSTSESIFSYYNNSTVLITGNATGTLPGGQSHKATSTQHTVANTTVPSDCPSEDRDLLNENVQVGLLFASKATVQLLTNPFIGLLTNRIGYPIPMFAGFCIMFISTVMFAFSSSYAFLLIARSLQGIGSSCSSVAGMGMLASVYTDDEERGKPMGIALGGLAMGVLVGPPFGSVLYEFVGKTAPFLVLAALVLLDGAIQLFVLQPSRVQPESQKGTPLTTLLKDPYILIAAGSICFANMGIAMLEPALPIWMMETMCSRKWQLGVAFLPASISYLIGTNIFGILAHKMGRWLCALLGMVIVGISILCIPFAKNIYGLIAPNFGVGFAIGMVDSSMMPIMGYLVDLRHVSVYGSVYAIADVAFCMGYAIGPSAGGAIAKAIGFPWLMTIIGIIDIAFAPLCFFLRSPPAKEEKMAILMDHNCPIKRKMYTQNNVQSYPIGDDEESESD
Procedure, shortened: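 Radioligand displacement binding on rat forebrain tissue preparation, filter-based scintillation read-out 1 hour after dosing. Primary screen in duplicate at 25 uM, then concentration series for actives; loss of signal versus DMSO.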

[22] = target: Cellular tumor antigen p53 (Homo sapiens) (UniProt P04637); test: TOX21_p53_BLA_p2_ratio: Tox21 HCT-116 p53 Agonism Beta-lactamase Assay, Ratio, Phase 2 (AID 2283592)
Chain of Cellular tumor antigen p53 (Homo sapiens) (P04637 whole entry, looked up): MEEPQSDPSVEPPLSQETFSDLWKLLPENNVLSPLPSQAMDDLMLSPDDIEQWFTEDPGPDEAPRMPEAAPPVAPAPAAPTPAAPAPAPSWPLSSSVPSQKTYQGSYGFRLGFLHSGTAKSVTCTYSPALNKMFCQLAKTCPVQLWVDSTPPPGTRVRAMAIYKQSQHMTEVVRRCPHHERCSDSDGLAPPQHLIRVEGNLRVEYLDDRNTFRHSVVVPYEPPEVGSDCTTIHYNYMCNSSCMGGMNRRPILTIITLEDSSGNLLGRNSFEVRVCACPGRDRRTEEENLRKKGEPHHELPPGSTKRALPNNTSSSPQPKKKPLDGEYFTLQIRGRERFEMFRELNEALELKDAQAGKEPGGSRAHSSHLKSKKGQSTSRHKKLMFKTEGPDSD
Procedure, shortened: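 HCT116 p53-bla; 4000 cells/well; 5 h pre-incubation; cpd in DMSO, 217-fold dilution; 16 h 37C/5% CO2; CCF4-AM 2 h RT; Ex 405, Em 460/530 ratio; DMSO = baseline; positive fitting direction.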

[23] = target: Cellular tumor antigen p53 (Homo sapiens) (UniProt P04637); test: TOX21_p53_BLA_p3_ratio: Tox21 HCT-116 p53 Agonism Beta-lactamase Assay, Ratio, Phase 3 (AID 2283596)
Procedure, shortened: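 HCT116 p53-bla cells (4000/well) given compound in DMSO (217-fold dilution) after 5 h, incubated 16 h at 37C. CCF4-AM substrate 2 h at room temperature; 460/530 nm emission ratio, gain fitted against DMSO.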

[24] = target: mouse Estrogen Receptor alpha (Era), Esr1 (gene 13982) (UniProt P19785); test: NVS_NR_mERa: NovaScreen (NVS) Nuclear Receptor Binding Assay for mouse Estrogen Receptor alpha (Era) (AID 2283378);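 note: hit means loss of bound radioligand signal relative to DMSO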
Chain of mouse Estrogen Receptor alpha (Era), Esr1 (gene 13982) (P19785 whole entry, looked up): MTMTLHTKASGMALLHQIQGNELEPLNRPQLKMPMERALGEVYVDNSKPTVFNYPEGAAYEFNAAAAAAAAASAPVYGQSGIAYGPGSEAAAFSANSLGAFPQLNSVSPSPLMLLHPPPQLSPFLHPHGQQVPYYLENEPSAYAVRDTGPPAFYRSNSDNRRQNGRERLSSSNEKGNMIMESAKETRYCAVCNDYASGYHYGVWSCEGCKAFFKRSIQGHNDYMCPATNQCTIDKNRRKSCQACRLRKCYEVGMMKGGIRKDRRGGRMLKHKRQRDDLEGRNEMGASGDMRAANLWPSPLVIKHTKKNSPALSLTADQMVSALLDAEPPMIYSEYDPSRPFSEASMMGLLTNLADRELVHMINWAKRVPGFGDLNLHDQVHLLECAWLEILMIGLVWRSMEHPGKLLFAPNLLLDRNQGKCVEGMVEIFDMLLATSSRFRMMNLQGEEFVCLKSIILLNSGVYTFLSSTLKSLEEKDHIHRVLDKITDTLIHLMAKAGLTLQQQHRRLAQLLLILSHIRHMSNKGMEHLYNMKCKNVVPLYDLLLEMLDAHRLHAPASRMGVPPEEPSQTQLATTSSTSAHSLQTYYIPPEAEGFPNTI
Procedure, shortened: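 Extracted mouse Era incubated with tritiated or iodinated radioligand plus test chemical, 18 h. Bound fraction separated on filters, counted by scintillation. DMSO = negative control/baseline; duplicate single-point at 25 uM, then concentration-response follow-up.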

[25] = target: Cellular tumor antigen p53 (Homo sapiens) (UniProt P04637); test: TOX21_p53_BLA_p5_ratio: Tox21 HCT-116 p53 Agonism Beta-lactamase Assay, Ratio, Phase 5 (AID 2283599)
Procedure, shortened: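 HCT-116 p53-bla cells (4000/well) plated 5 h, dosed with compound (217-fold DMSO dilution) for 16 h at 37 C; CCF4-AM substrate 2 h at room temperature. Activity is the 460/530 nm emission ratio (405 nm excitation), fitted in gain-of-signal direction versus DMSO.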

[26] = target: Cellular tumor antigen p53 (Homo sapiens) (UniProt P04637); test: TOX21_p53_BLA_p4_ratio: Tox21 HCT-116 p53 Agonism Beta-lactamase Assay, Ratio, Phase 4 (AID 2283601)
Procedure, shortened: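 HCT-116 p53 beta-lactamase reporter cells (4000/well) preincubated 5 h, then compound (217-fold dilution of DMSO stock) for 16 h at 37C. CCF4-AM substrate added 2 h at room temperature; 460/530 nm emission ratio fitted upward versus DMSO.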

Measured: AC50

CCOP(=O)(O)OCC (tested in a mixture with another compound)
active: [1] 72.3 µM | [2] 28.7 µM | [3] 83 µM | [4] 85.2 µM
inactive: [1] | [2] | [4] | [5] | [6] | [7] | [8] | [9] | [10] | [11] | [12] | [13] | [14] | [15] | [16] | [17] | [18] | [19] | [20]

CO[C@H]1/C=C/O[C@@]2(C)Oc3c(C)c(O)c4c(O)c(c(/C=N/N5CCN(C)CC5)c(O)c4c3C2=O)NC(=O)/C(C)=C\C=C\[C@H](C)[C@H](O)[C@@H](C)[C@@H](O)[C@@H](C)[C@H](OC(C)=O)[C@@H]1C
inactive: [21]

BrCCCCCCBr
inactive: [1] | [22] | [2] | [23]

c1ccc(C[P+](c2ccccc2)(c2ccccc2)c2ccccc2)cc1
active: [21] 16.7 µM

FC(F)(F)c1cccc(C2=CCN(CCc3ccc4ccccc4c3)CC2)c1
inactive: [1] | [22] | [2] | [23] | [3]

Cc1oc2c(NC(=O)c3c(Cl)cccc3Cl)cccc2c1C(C)(C)O
active: [21] 11.9 µM

COC(=O)C(C)N(C(=O)Cc1ccccc1)c1c(C)cccc1C (stereo not drawn)
inactive: [24] | [1] | [23]

CCOC(=O)CC(=O)OCC
inactive: [21]

CCCCCCCCCCCCCCCCCC(=O)OCC(CC)CCCC (stereo not drawn)
inactive: [21]

[Cl][Dy]([Cl])[Cl]
inactive: [21]

CCCCCCCCCCCCCCCC[N+](C)(C)CC
inactive: [21]

O=C=NC1CCC(CC2CCC(N=C=O)CC2)CC1 (stereo not drawn)
active: [21] 9.03 µM

COC(=O)OC
inactive: [21]

CCCCCCCCCCCCCCCC(=O)OC/C=C(C)/C=C/C=C(C)/C=C/C1=C(C)CCCC1(C)C
inactive: [21]

c1ccc(-c2nc3ccccc3[nH]2)cc1
active: [21] 6.56 µM

CCCC(O)C(O)CO (stereo not drawn)
inactive: [21]

N#CCBr
inactive: [1] | [22] | [2] | [23]

CCOCN(C(=O)CS(=O)(=O)O)c1c(C)cccc1CC
inactive: [21]

C=C(C)C(=O)OCCOCCOCCOC(=O)C(=C)C
inactive: [21]

Cc1cc(C(C)(C)c2cc(C)c(O)c(C)c2)cc(C)c1O
inactive: [2]
active: [1] 44.8 µM | [22] 20.7 µM | [23] 18.8 µM | [3] 57.2 µM | [25] 58.5 µM | [4] 83.3 µM

CN
inactive: [1] | [22] | [2] | [23] | [3] | [25] | [4] | [26]

CC(C)N(C(=O)SCC(Cl)=CCl)C(C)C
inactive: [1] | [22] | [2] | [23] | [3] | [25] | [4]

NCC(O)c1cccc(O)c1 (stereo not drawn)
inactive: [1] | [22] | [2] | [23] | [3] | [25] | [4] | [26]
